In PubChem BioAssay AID1159580 (chemical genetic matrix, 2015):
Screen size: about 5,500 compounds; about 2,000 (36%) were called active. Not shown: some 18% with an inconclusive outcome. No stated cut-off is given here; in the data, active means normalized growth mostly below about 0.91 (no sharp cut-off); inconclusive means no clear call, values can overlap the other calls; inactive means mostly above about 0.92. The list shows a part of the results.

Assay: chemical genetic growth profiling, strain panel (AID 1159580);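 further: tested at 20 µM; growth read once vehicle control cultures reached saturation at 30 °C; 1 = growth at the plate median or of vehicle wells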
Settings: growth OD

Measured: normalized growth

CC1=CC(=O)C2=C(C)CC(O)C3C(C)C(=O)OC3C12 (stereo not drawn)
inactive: S. cerevisiae deletion strains, locus YBR021W, strain FUR4, stronger effect = lower value 1.01 | S. cerevisiae deletion strains, locus YBR229C, strain ROT2, stronger effect = lower value 1 | S. cerevisiae deletion strains, locus YCL029C, strain bik1, stronger effect = lower value 1.02 | S. cerevisiae deletion strains, locus YDL035C, strain GPR1, stronger effect = lower value 1.03 | S. cerevisiae deletion strains, locus YDL074C, strain BRE1, stronger effect = lower value 1.06 | S. cerevisiae deletion strains, locus YDL101C, strain DUN1, stronger effect = lower value 1.01 | S. cerevisiae deletion strains, locus YDL185W, strain tfp1, stronger effect = lower value 1.02 | S. cerevisiae deletion strains, locus YDL192W, strain arf1, stronger effect = lower value 1.01 | S. cerevisiae deletion strains, locus YDR101C, strain arx1, stronger effect = lower value 1.06 | S. cerevisiae deletion strains, locus YDR162C, strain NBP2, stronger effect = lower value 0.989 | S. cerevisiae deletion strains, locus YDR318W, strain mcm21, stronger effect = lower value 0.994 | S. cerevisiae deletion strains, locus YDR388W, stronger effect = lower value 1.02 | S. cerevisiae deletion strains, locus YDR502C, strain sam2, stronger effect = lower value 1.04 | S. cerevisiae deletion strains, locus YEL061C, strain CIN8, stronger effect = lower value 1 | S. cerevisiae deletion strains, locus YER110C, stronger effect = lower value 1.02 | S. cerevisiae deletion strains, locus YER155C, strain BEM2, stronger effect = lower value 1 | S. cerevisiae deletion strains, locus YER167W, strain BCK2, stronger effect = lower value 1 | S. cerevisiae deletion strains, locus YGL078C, strain dbp3, stronger effect = lower value 1.03 | S. cerevisiae deletion strains, locus YGL086W, strain mad1, stronger effect = lower value 1.04 | S. cerevisiae deletion strains, locus YGL248W, strain PDE1, stronger effect = lower value 0.997 | S. cerevisiae deletion strains, locus YGR135W, strain pre9, stronger effect = lower value 1.02 | S. cerevisiae deletion strains, locus YGR229C, strain SMI1, stronger effect = lower value 1.01 | S. cerevisiae deletion strains, locus YGR252W, strain gcn5, stronger effect = lower value 0.969 | S. cerevisiae deletion strains, locus YHR030C, strain SLT2, stronger effect = lower value 0.999 | S. cerevisiae deletion strains, locus YHR079C, strain IRE1 (second series), stronger effect = lower value 1.02 | S. cerevisiae deletion strains, locus YHR094C, strain hxt1, stronger effect = lower value 1.01 | S. cerevisiae deletion strains, locus YHR129C, strain ARP1, stronger effect = lower value 1.01 | S. cerevisiae deletion strains, locus YHR200W, strain rpn10, stronger effect = lower value 1.02 | S. cerevisiae deletion strains, locus YIL066C, strain RNR3, stronger effect = lower value 0.993 | S. cerevisiae deletion strains, locus YIL073C, strain SPO22, stronger effect = lower value 1.08 | S. cerevisiae deletion strains, locus YIL125W, strain kgd1, stronger effect = lower value 1.03 | S. cerevisiae deletion strains, locus YIR030C, strain dcg1, stronger effect = lower value 1.01 | S. cerevisiae deletion strains, locus YJL095W, strain BCK1, stronger effect = lower value 0.985 | S. cerevisiae deletion strains, locus YJL134W, strain LCB3, stronger effect = lower value 0.996 | S. cerevisiae deletion strains, locus YJL168C, strain set2, stronger effect = lower value 1.01 | S. cerevisiae deletion strains, locus YJL187C, strain SWE1 (second series), stronger effect = lower value 0.997 | S. cerevisiae deletion strains, locus YJR043C, strain POL32, stronger effect = lower value 1.01 | S. cerevisiae deletion strains, locus YJR075W, strain HOC1, stronger effect = lower value 0.992 | S. cerevisiae deletion strains, locus YKL009W, strain mrt4, stronger effect = lower value 1.01 | S. cerevisiae deletion strains, locus YKL068W, stronger effect = lower value 0.999 | S. cerevisiae deletion strains, locus YKL085W, strain MDH1 (second series), stronger effect = lower value 0.992 | S. cerevisiae deletion strains, locus YKL085W, strain MDH1, stronger effect = lower value 0.992 | S. cerevisiae deletion strains, locus YKL190W, strain CNB1, stronger effect = lower value 1.01 | S. cerevisiae deletion strains, locus YKR001C, strain vps1, stronger effect = lower value 1.05 | S. cerevisiae deletion strains, locus YLR039C, strain RIC1, stronger effect = lower value 1.07 | S. cerevisiae deletion strains, locus YLR058C, strain SHM2, stronger effect = lower value 0.99 | S. cerevisiae deletion strains, locus YLR102C, strain apc9, stronger effect = lower value 1.02 | S. cerevisiae deletion strains, locus YLR262C, strain YPT6, stronger effect = lower value 1.04 | S. cerevisiae deletion strains, locus YLR268W, strain sec22, stronger effect = lower value 1.07 | S. cerevisiae deletion strains, locus YLR330W, strain CHS5, stronger effect = lower value 1.01 | S. cerevisiae deletion strains, locus YLR342W, strain FKS1 (second series), stronger effect = lower value 1.06 | S. cerevisiae deletion strains, locus YLR371W, strain rom2, stronger effect = lower value 1.05 | S. cerevisiae deletion strains, locus YLR418C, strain cdc73, stronger effect = lower value 1.01 | S. cerevisiae deletion strains, locus YML016C, strain PPZ1, stronger effect = lower value 1 | S. cerevisiae deletion strains, locus YML032C, strain rad52, stronger effect = lower value 0.988 | S. cerevisiae deletion strains, locus YML124C, strain tub3, stronger effect = lower value 1.01 | S. cerevisiae deletion strains, locus YMR078C, strain ctf18, stronger effect = lower value 1.03 | S. cerevisiae deletion strains, locus YMR223W, strain ubp8, stronger effect = lower value 0.99 | S. cerevisiae deletion strains, locus YMR307W, strain GAS1, stronger effect = lower value 1.02 | S. cerevisiae deletion strains, locus YNL067W, strain RPL9B, stronger effect = lower value 1 | S. cerevisiae deletion strains, locus YNL153C, strain GIM3, stronger effect = lower value 0.999 | S. cerevisiae deletion strains, locus YNL233W, strain BNI4, stronger effect = lower value 1 | S. cerevisiae deletion strains, locus YNL250W, strain rad50, stronger effect = lower value 1.03 | S. cerevisiae deletion strains, locus YNL271C, strain bni1, stronger effect = lower value 1.02 | S. cerevisiae deletion strains, locus YNL298W, strain CLA4, stronger effect = lower value 1.01 | S. cerevisiae deletion strains, locus YNL307C, strain MCK1, stronger effect = lower value 1.03 | S. cerevisiae deletion strains, locus YNL322C, strain KRE1, stronger effect = lower value 1 | S. cerevisiae deletion strains, locus YNR052C, strain pop2, stronger effect = lower value 1.01 | S. cerevisiae deletion strains, locus YOL006C, strain TOP1, stronger effect = lower value 1.13 | S. cerevisiae deletion strains, locus YOL012C, strain htz1 0.87 | S. cerevisiae deletion strains, locus YOL147C, strain pex11, stronger effect = lower value 1.03 | S. cerevisiae deletion strains, locus YOR061W, strain CKA2, stronger effect = lower value 1.01 | S. cerevisiae deletion strains, locus YOR069W, strain VPS5, stronger effect = lower value 1 | S. cerevisiae deletion strains, locus YOR136W, strain idh2, stronger effect = lower value 1.03 | S. cerevisiae deletion strains, locus YOR144C, strain elg1, stronger effect = lower value 1.01 | S. cerevisiae deletion strains, locus YOR184W, strain ser1, stronger effect = lower value 1.06 | S. cerevisiae deletion strains, locus YOR316C, strain cot1, stronger effect = lower value 1.01 | S. cerevisiae deletion strains, locus YPR119W, strain clb2, stronger effect = lower value 1.02 | S. cerevisiae deletion strains, locus YPR141C, strain kar3, stronger effect = lower value 1 | S. cerevisiae deletion strains, locus YPR163C, strain tif3, stronger effect = lower value 1.01 | S. cerevisiae deletion strains, locus YPR167C, strain met16, stronger effect = lower value 1.03 | S. cerevisiae deletion strains, strain wtn01, stronger effect = lower value 1.08 | S. cerevisiae strains, strain wild type, stronger effect = lower value 0.998
